# esBAF inh: inhibitors of esBAF chromatin remodeling in mouse ES cells. Bmi1-luciferase knock-in reporter, 24 h; 100% = twice the neutral-well signal. reporter increase, % at 12.5 µM. AID 602393. hit rate 2% among 350,000; in the data active = activation above about 40%; inconclusive = no clear call, values can overlap the other calls;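 note: a rise in the Bmi1 reporter signal indicates esBAF inhibition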
# GRIN3A LBD mod: NR3A (human) ligand-binding domain modulation; NR3A LBD differential scanning fluorimetry, Tm shift; 0% = protein alone, 100% = glycine-bound protein; Tm shift relative to glycine control, % at 25 µM; hit rate 2.5% among 340,000;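 active = melting temperature shift of at least 10% of the positive control shift, at one fixed dose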
# SMARCA2 act: increases SMARCA2 function in MMTV reporter cells. AID 652017. activation, % at 9.1 µM. hit rate 1% among 370,000. MG213 cells, MMTV-luciferase reporter, dexamethasone, overnight; in the data active = activation above about 7.8%
# NadD block: blocks S. aureus nicotinate mononucleotide adenylyltransferase; purified NadD enzyme, colorimetric absorbance read-out; inhibition, % at 20 µM; hit rate 0.78% among 360,000; AID 602399; in the data active = inhibition above about 26%
# SKN-1 block: inhibitors of C. elegans SKN-1. C. elegans VP596 Pgst-4::GFP/RFP ratio, acrylamide-induced, 24 h. inhibition, % at 21.8 µM. hit rate 0.49% among 360,000;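 active = interference check ratio from 0.5 to 1.5 plus GFP to RFP signal ratio inhibition reaching or exceeding a fixed threshold, cut at about 30% in these data, passing the limit was not always enough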
# Vif imaging: inhibitors of HIV Vif; HEK293T cells, Vif self-association by quenched fluorescence, imaging, 24 h; inhibition, % at 7.49 µM; hit rate 0.35% among 340,000; AID 602346; in the data active = inhibition above about 50%, passing the limit was not always enough; inconclusive = no clear call, values can overlap the other calls; inactive = below about 31%
# Hits are given with their value; 0 = inactive; ? = inconclusive; - = no result given. This is a sample that favours compounds with a hit; in the whole collection about 5.2% have one here.
SMILES,esBAF inh,GRIN3A LBD mod,SMARCA2 act,NadD block,SKN-1 block,Vif imaging
C/C(=N\NC(=O)COc1ccc(C(C)(C)C)cc1)c1ccc(-n2ccnc2)cc1,48,0,0,0,0,0
Cc1ccc(S(=O)(=O)c2nc(-c3ccccc3Cl)oc2N(C)C)cc1,0,0,0,0,0,0
C[C@H]1CN([C@@H](C)CO)C(=O)Cc2cc(NS(=O)(=O)c3cn(C)cn3)ccc2O[C@@H]1CN(C)CC1CCCCC1,0,-,-,-,-,-
CCC(=O)N(C)C[C@@H]1Oc2cc(-c3ccncc3)ccc2S(=O)(=O)N([C@@H](C)CO)C[C@H]1C,0,-,-,-,-,-
C=CCn1c(N)cc(=O)nc1SC(C)C(=O)Nc1ccc(C(=O)OCC)cc1 (stereo not given),-,15,0,0,0,0
Cc1cc(C)nc(CCNC(=O)C2CCC(=O)N(Cc3ccccc3F)C2)n1 (stereo not given),0,0,0,0,0,0
Cc1cnc(C(=O)N(c2ccccc2)C(c2ccccc2)c2nc3ccccc3[nH]2)cn1 (stereo not given),45,-,0,0,0,-
O=C(Nc1ccccc1)Nc1csc2ccccc12,-,31.2,0,0,35.4,0
Cc1cccc(C)c1Nc1nnc(SCc2nc3ccccc3c(=O)[nH]2)s1,-,32,0,0,0,0
C[C@H]1CN([C@@H](C)CO)C(=O)c2cc(NC(=O)Cc3ccccc3)ccc2O[C@H]1CN(C)C(=O)Nc1ccc2c(c1)OCO2,71,-,-,-,-,-
O=C(NCc1cccs1)c1ccc(N2CCCCC2)nc1,81,0,0,0,0,0
COCCNC(=O)C[C@@H]1C=C[C@@H](NS(=O)(=O)c2ccc(C)cc2)[C@H](CO)O1,0,-,-,-,-,-
CCC(=O)N(C)C[C@H]1Oc2cc(-c3ccc(F)cc3)ccc2S(=O)(=O)N([C@@H](C)CO)C[C@@H]1C,0,-,-,-,-,-
CO[C@H]1CN(C)C(=O)c2ccc(NS(=O)(=O)c3ccc(C)cc3)cc2OC[C@H](C)N(Cc2nccs2)C[C@H]1C,0,-,-,-,-,-
COc1ccc(NC(=O)CCC(=O)N/N=C/c2ccncc2)cc1,0,0,0,0,0,0
COc1ccccc1-c1nc(S(=O)(=O)c2ccc(Cl)cc2)c(N(C)C)o1,0,0,0,0,0,52.8
COc1ccc(Nc2nc(-c3ccccc3)nc3ccccc23)c(OC)c1,0,0,0,0,0,0
O=C(COc1ccc(S(=O)(=O)NCc2ccccc2)cc1Cl)NCc1ccncc1,0,0,0,0,0,0
N#C/C(=N\Nc1cccc(C(F)(F)F)c1)C(=O)c1csc(-c2cccnc2)n1,-,11,0,0,0,0
CCC(=O)N1C[C@H](C)[C@@H](OC)CN(C)C(=O)c2cc(NC(=O)C3CCCCC3)ccc2OC[C@@H]1C,0,-,-,-,-,-
Cc1cc(-c2ccc3c(c2)COc2c4ccccc4nn2-3)on1,0,0,0,0,0,0
Cc1ccc(NCC(=O)c2ccccc2)cc1Cl,0,0,0,0,0,0
COc1cccc(-n2c(C)c3c(OC)cccc(=O)c3c2C)c1,0,0,0,0,0,0
CO[C@@H]1CN(C)C(=O)c2ccc(NC(C)=O)cc2OC[C@@H](C)N(C(=O)C2CCC2)C[C@@H]1C,0,-,-,-,-,-
CCN(CC)S(=O)(=O)c1cccc(-c2n[nH]c(=S)n2/N=C/c2ccc(Br)cc2)c1,-,22,0,0,0,0
SMILES,esBAF inh,GRIN3A LBD mod,SMARCA2 act,NadD block,SKN-1 block,Vif imaging
C[C@H](CO)N1C[C@H](C)[C@H](CN(C)C(=O)CC2CC2)Oc2ncc(C#CC3CC3)cc2C1=O,0,-,-,-,-,-
FC(F)(F)c1nnc2c(Sc3ccccn3)nc3ccccc3n12,63,0,0,0,0,0
Cc1ccc(NCC(=O)N/N=C/c2ccc(-c3cccc(C(F)(F)F)c3)o2)cc1,-,25,0,0,0,0
CCn1cc2nc(SCC(=O)Nc3ccc(OC)c(OC)c3)n(Cc3ccc(OC)cc3)c(=O)c2n1,0,13.9,0,0,0,0
CNC(=O)Cc1csc2ccc(C)cc12,0,13.9,0,0,0,0
C[C@H](CO)N1C[C@H](C)[C@H](CN(C)C(=O)Nc2ccc(F)cc2)OCCCC[C@H](C)Oc2ccc(NS(=O)(=O)c3ccccc3)cc2C1=O,0,-,-,-,-,-
COc1ccccc1CNC(=O)C1CCN(C(=O)N(C)C)CC1,0,0,0,0,35,0
COc1ccc(Cc2nc3ccc(C(=O)N(C)CCn4ccnc4)cc3o2)cc1OC,48,0,0,0,0,0
O=C(N/N=C/c1ccc(OCc2ccccc2)cc1)c1ccncc1,0,0,0,0,0,0
C=CCc1cccc(/C=N/NC(=O)CCCNc2ccc(C)cc2)c1O,-,12,0,0,0,0
C=CCNc1nc(NCc2ccccc2)c(C#N)c2c1CN(C)CC2,-,0,0,0,0,0
C#CCOCCOCCOCCNc1nc(N2CCN(C(=O)CCCCCCCCCCNC(=O)[C@H](CCCCN)n3cc(CCCC(=O)O)nn3)CC2)nc(N2CCN(C(=O)CCCCCCCCCCNC(=O)[C@H](CCCCN)n3cc(CCCC(=O)O)nn3)CC2)n1,0,0,-,0,0,-
COc1ccc(CN(C)C[C@H]2Oc3c(NC(=O)Nc4c(C)noc4C)cccc3C(=O)N([C@H](C)CO)C[C@H]2C)cc1,0,-,-,-,-,-
CO[C@@H](CN(C)Cc1nccs1)[C@@H](C)CN([C@@H](C)CO)S(=O)(=O)c1ccc(C)cc1,0,-,-,-,-,-
Cn1cnc(S(=O)(=O)N[C@H]2C=C[C@@H](CC(=O)Nc3ccc(-c4ccccc4)cc3)O[C@H]2CO)c1,0,-,-,-,-,-
CCCSc1nc(N2CCOCC2)c2c(c1C#N)CCCC2,0,19,0,0,0,0
CCCn1c(O)c(/C=C2\C=NN=C2c2ccccc2)sc1=S,0,16,0,0,0,0
CN1C(=O)c2cc(NC(=O)C3CC3)ccc2OC[C@H]2O[C@H](CC(=O)NCCc3ccncc3)CC[C@@H]21,0,-,-,-,-,-
O=C(O)c1ccc(Nc2nc(-c3ccccc3)cs2)cc1,-,0,0,0,0,0
O=[N+]([O-])c1ccc(NN=Cc2ccc(O)cc2)nc1,95,26,0,0,0,0
CCS(=O)(=O)Nc1ccc2c(c1)C(=O)N(C)[C@H]1CC[C@@H](CC(=O)N[C@H]3CCN(Cc4ccccc4)C3)O[C@H]1CO2,0,-,-,-,-,-
O=c1oc2ccc3ccccc3c2cc1-c1nnc(-c2ccccc2)o1,0,0,0,0,52,0
Cc1ccc(NC(=S)NNC(=O)C2CC2c2ccc(C)cc2)cc1 (stereo not given),0,0,0,0,40,0
Cc1ccc(-c2csc(NC(=O)CSC3=NCCS3)n2)cc1,45,0,0,0,0,0
COc1cc(/C=N/NC(=O)c2cccc([N+](=O)[O-])c2)ccc1OCc1ccc(C)cc1,56,17,0,0,0,0
SMILES,esBAF inh,GRIN3A LBD mod,SMARCA2 act,NadD block,SKN-1 block,Vif imaging
COc1cccc(NC(=O)CN(C)C(=O)c2ccc(NC(=O)CC3SC(N4CCCC4)=NC3=O)cc2)c1 (stereo not given),0,10.6,0,0,0,0
FC(F)Oc1ccc(-c2csc(NNC3=NCCCCC3)n2)cc1,49,0,0,0,0,0
Cc1ccc(O)c(N/C=C/C(=O)c2ccc(F)cc2)c1,63,0,0,0,0,0
O=C(C[C@@H]1C[C@H]2c3cc(NC(=O)Nc4ccccc4F)ccc3O[C@H]2[C@@H](CO)O1)NCC1CC1,0,-,-,-,-,-
O=C(Nc1ccc(N2CCOCC2)c(Cl)c1)c1cc2ccccc2o1,64,0,-,0,0,92
CO[C@H]1CN(C)C(=O)c2cc(NC(=O)NC(C)C)ccc2OC[C@H](C)N(Cc2cncnc2)C[C@H]1C,0,-,-,-,-,-
